{"source": "the supplement of paper PMC11577813", "about": "“Eurasian spruce bark beetle detects lanierone using a highly expressed specialist odorant receptor, present in several functional sensillum types” (BMC Biology, 2024)", "note": "± gives the standard deviation of the averaged measurements.", "data": [{"system": "(4S)-cis-verbenol A-neuron OSN class", "test": "net action potential response of A-neuron (blank-subtracted) (spikes/s (Hz)); higher = stronger excitation", "conditions": "10 µg on filter paper; neuron: A neuron (large spike amplitude)", "protocol": "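Single sensillum recordings from antennal olfactory sensilla of live adult Ips typographus. Each compound was 10 µg in paraffin oil on filter paper, delivered as a 0.5 s puff. Net response = spikes in the first 0.5 s of response minus the 0.5 s pre-stimulus count, doubled to give Hz, with blank response subtracted. Values are for the large-spike A-neuron class of each of seven sensillum types that co-house the lanierone B-neuron; N = 1-4 sensilla, averaged.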", "values": [{"smiles": "CCC/C=C/CO", "net action potential response": "2 ± 4"}, {"smiles": "CC(C)=CCC/C(C)=C/C=O", "note": "[Citral (E/Z mix)]", "net action potential response": "0 ± 3.5"}, {"smiles": "CC/C=C/CCO", "net action potential response": "2.67 ± 7"}, {"smiles": "CC12CCC(CC1)C(C)(C)O2", "note": "[1,8-Cineole]", "net action potential response": "1.33 ± 4.2"}, {"smiles": "C=CC(O)CCCCC", "note": "(racemic) [(±)-1-Octen-3-ol]", "net action potential response": "2.67 ± 3.1"}, {"smiles": "CC(=O)OC/C=C(\\C)CCC=C(C)C", "note": "[Geranyl acetate]", "net action potential response": "-2.67 ± 4.2"}, {"smiles": "C=C1CCC2CC1C2(C)C", "note": "(stereo not drawn) [(-)-β-Pinene]", "net action potential response": "-3 ± 4.2"}, {"smiles": "C=Cc1ccccc1", "note": "[Styrene]", "net action potential response": "1.33 ± 9"}, {"smiles": "C[C@@H]1C(=O)C[C@H]2C[C@@H]1C2(C)C", "note": "[(+)-Isopinocamphone]", "net action potential response": "-0.667 ± 4.6"}, {"smiles": "C=CCc1ccc(OC)c(OC)c1", "note": "[Eugenol methyl ether]", "net action potential response": "-0.667 ± 8.1"}, {"smiles": "C=Cc1ccc(OC)cc1", "note": "[4-Vinyl anisole]", "net action potential response": "0.667 ± 5"}, {"smiles": "CC(=O)CC/C=C(\\C)CCC=C(C)C", "note": "[Geranylacetone]", "net action potential response": "3.33 ± 6.1"}, {"smiles": "C[C@]12CCC[C@](C)(OC1)O2", "note": "(racemic) [(±)-Frontalin]", "net action potential response": "-2 ± 4"}, {"smiles": "CC1=CCC2CC1C2(C)C", "note": "(stereo not drawn) [(+)-α-Pinene]", "net action potential response": "-2 ± 7.2"}, {"smiles": "C=C1[C@@H]2CC[C@@H](C2)C1(C)C", "note": "(racemic) [(±)-Camphene]", "net action potential response": "4 ± 3.5"}, {"smiles": "CC1=C[C@@H](O)[C@H]2C[C@@H]1C2(C)C", "note": "[(-)-trans-Verbenol]", "net action potential response": "52.7 ± 13"}, {"smiles": "CCC1CCC2(CCCO2)O1", "note": "(racemic) [(±)-Chalcogran]", "net action potential response": "1.33 ± 5"}, {"smiles": "CC1=CC(C)(C)C=C(O)C1=O", "note": "[Lanierone]", "net action potential response": "1.33 ± 5.8"}, {"smiles": "CC1=CCC2C(C1)C2(C)C", "note": "(single isomer, unassigned; (+)) [(+)-3-Carene]", "net action potential response": "3.33 ± 7"}, {"smiles": "CCCCCC=O", "note": "[Hexanal]", "net action potential response": "0.667 ± 5"}, {"smiles": "CC/C=C\\CCO", "net action potential response": "-0.667 ± 3.1"}, {"smiles": "CC(=O)c1ccccc1", "note": "[Acetophenone]", "net action potential response": "0.667 ± 1.1"}, {"smiles": "CC(C)CCO", "note": "[3-Methyl-1-butanol]", "net action potential response": "6 ± 7.2"}, {"smiles": "C[C@H]1C(=O)C[C@H]2C[C@@H]1C2(C)C", "note": "[(-)-Pinocamphone]", "net action potential response": "2.67 ± 6.4"}, {"smiles": "CC1=CCC(=C(C)C)CC1", "note": "[Terpinolene]", "net action potential response": "0 ± 3.5"}, {"smiles": "OCCc1ccccc1", "note": "[2-Phenylethanol]", "net action potential response": "-2 ± 6.9"}, {"smiles": "C=CC(=C)CC(O)C=C(C)C", "note": "(racemic) [(±)-Ipsdienol]", "net action potential response": "-2.67 ± 2.3"}, {"smiles": "c1ccc2c(c1)CCO2", "note": "[2,3-Dihydrobenzofuran]", "net action potential response": "0 ± 2"}, {"smiles": "C=CC(=C)C[C@@H](O)CC(C)C", "note": "(racemic) [(±)-Ipsenol]", "net action potential response": "1.33 ± 4.2"}, {"smiles": "COc1ccccc1", "note": "[Anisole]", "net action potential response": "1.33 ± 7.6"}, {"smiles": "CC(C)[C@@]12CC[C@@](C)(O)[C@@H]1C2", "note": "[(+)-trans-4-Thujanol]", "net action potential response": "-0.667 ± 3.1"}, {"smiles": "C=CC(C)(C)O", "note": "[2-Methyl-3-buten-2-ol]", "net action potential response": "-4 ± 4"}, {"smiles": "CC(=O)OCCC(C)C", "note": "[3-Methylbutyl acetate]", "net action potential response": "-4 ± 4"}, {"smiles": "C=CC(=C)CCC=C(C)C", "note": "[Myrcene]", "net action potential response": "2 ± 4"}, {"smiles": "CCCCCCO", "note": "[1-Hexanol]", "net action potential response": "-1.33 ± 4.6"}, {"smiles": "CCc1ccc(O)c(OC)c1", "note": "[4-Ethylguaiacol]", "net action potential response": "2 ± 6"}, {"smiles": "C=C(C)C1CC=C(C)C(=O)C1", "note": "(racemic) [(±)-Carvone]", "net action potential response": "2 ± 4"}, {"smiles": "CC1=CC(=O)[C@@H]2C[C@H]1C2(C)C", "note": "[(-)-Verbenone]", "net action potential response": "24.7 ± 25"}, {"smiles": "CC12CCC(CC1=O)C2(C)C", "note": "(racemic) [(±)-Camphor]", "net action potential response": "-2.67 ± 8.1"}, {"smiles": "COc1ccc(C)cc1", "note": "[4-Methyl anisole]", "net action potential response": "4.67 ± 4.6"}]}]}
